# Experimental data reported in PMC4336329 (PLoS ONE, 2015).
# The whole screen tested about 310,000 compounds, of which about 2,200 (0.71%) showed an effect of 50% or more. Effects have a minus sign here. The full list was thinned out, with strong results kept by preference.
# Target: human ether-à-go-go-related gene (hERG) potassium channel (human, UniProt Q12809)
# Test: primary screen, population patch clamp on CHO cells stably expressing hERG; higher = less effect of the substance
# human ether-à-go-go-related gene (hERG) potassium channel, sequence (Q12809 whole entry, looked up): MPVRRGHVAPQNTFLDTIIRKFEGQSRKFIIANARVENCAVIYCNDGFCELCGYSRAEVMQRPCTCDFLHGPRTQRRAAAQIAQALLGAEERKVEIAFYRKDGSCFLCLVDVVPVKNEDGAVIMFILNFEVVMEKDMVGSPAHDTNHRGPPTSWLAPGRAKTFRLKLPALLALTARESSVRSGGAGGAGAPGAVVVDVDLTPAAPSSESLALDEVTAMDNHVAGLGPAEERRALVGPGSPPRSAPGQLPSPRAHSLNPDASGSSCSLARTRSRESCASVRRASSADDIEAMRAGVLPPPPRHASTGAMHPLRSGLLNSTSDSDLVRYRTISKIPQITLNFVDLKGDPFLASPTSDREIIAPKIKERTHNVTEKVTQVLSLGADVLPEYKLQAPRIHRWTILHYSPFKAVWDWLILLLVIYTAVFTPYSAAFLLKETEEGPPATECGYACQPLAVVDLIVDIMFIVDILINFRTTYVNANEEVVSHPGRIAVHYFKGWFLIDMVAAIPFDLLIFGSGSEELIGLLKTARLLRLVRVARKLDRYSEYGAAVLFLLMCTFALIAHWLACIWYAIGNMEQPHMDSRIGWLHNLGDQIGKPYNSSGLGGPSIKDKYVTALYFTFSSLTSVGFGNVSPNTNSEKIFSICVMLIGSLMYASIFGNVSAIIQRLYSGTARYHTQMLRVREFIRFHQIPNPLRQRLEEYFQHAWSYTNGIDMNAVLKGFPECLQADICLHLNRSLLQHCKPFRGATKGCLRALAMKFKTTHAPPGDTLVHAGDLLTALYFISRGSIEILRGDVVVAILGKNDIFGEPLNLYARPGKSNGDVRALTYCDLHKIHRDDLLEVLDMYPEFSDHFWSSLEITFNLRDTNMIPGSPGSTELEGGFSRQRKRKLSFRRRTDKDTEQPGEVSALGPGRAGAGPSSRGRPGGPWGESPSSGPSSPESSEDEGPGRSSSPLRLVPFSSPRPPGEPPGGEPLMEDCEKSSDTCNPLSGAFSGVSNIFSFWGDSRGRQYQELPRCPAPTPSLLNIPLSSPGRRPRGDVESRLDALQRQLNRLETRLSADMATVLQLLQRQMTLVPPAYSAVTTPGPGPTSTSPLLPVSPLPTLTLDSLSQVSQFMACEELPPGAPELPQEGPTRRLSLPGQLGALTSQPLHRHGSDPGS
row,Structure (SMILES),"hERG current change (%, negative = inhibition) at 1uM"
1,Cc1ccc(N(CC(=O)NC(C)(C)C)C(=O)CNC(=O)c2cccs2)cc1,7.4%
2,O=C(c1cccc(C(F)(F)F)c1)C1CCCN(Cc2ncc[nH]2)C1 (centres unmarked),11.1%
3,COc1ccc(OCCNC(=O)/C=C/c2ccc([N+](=O)[O-])cc2)cc1,-59.9%
4,FC(F)(F)c1ccncc1-c1nnc(C2CCCCC2)o1,15.5%
5,O=[N+]([O-])c1ccc(C[n+]2c(-c3ccccc3)cc(-c3ccccc3)cc2-c2ccccc2)cc1.[O-][Cl+3]([O-])([O-])[O-],7.61%
6,CCOC(=O)Cc1[nH]nc2c1C(c1cc(OC)ccc1OC)C(C#N)=C(N)O2 (centres unmarked),14.9%
7,COc1ccc(-n2c(SCC(=O)N/N=C/c3ccccc3OCC(=O)O)nc3ccccc3c2=O)cc1,11.6%
8,CCOc1ccc(NC(C)=O)cc1[N+](=O)[O-],5.43%
9,CCCCCCCNC(=O)C1(CC2CC(c3ccc(Cl)cc3)=NO2)CCN(C(=O)CCCCCBr)CC1 (centres unmarked),-52.1%
10,CCOC(=O)C1CCN(Cc2cn[nH]c2-c2ccccc2)CC1.O=C(O)C(=O)O,14.2%
11,CCN1C(=O)c2ccc(C(=O)NCc3ccco3)cc2C1=O,11%
12,Cc1ccc(CNC(=O)CCS(=O)(=O)c2ccc3c(c2)CC(C)N3C(=O)C2CC2)cc1 (centres unmarked),0.306%
13,CCOC(=O)C1(CCOc2ccccc2)CCN(Cc2cccc3c2OCO3)CC1,-7.1%
14,COc1ccc(NC(=O)CN2CCN(S(=O)(=O)N3CCCCCC3)CC2)cc1,-60.8%
15,CCOc1ccc(CN2CCN(Cc3cc4c(cc3Cl)OCO4)CC2CCO)cc1 (centres unmarked),-62.9%
16,O=C(CCC1CCCCC1)NCCN1C2=NC[C@H](Cc3ccc(O)cc3)N2C[C@H]1Cc1ccc(O)cc1,12.5%
17,COCCNC(=S)NC1CC2CCCC(C1)N2Cc1cccs1 (centres unmarked),-1.25%
18,COC(=O)c1ccc(CN2CCCC(C(=O)c3cc(F)ccc3OC)C2)cc1 (centres unmarked),-8.3%
19,Cc1ccc(C)c2c(N)c3c(nc12)CCCCC3.O=C(O)c1cncc(Br)c1,-51.9%
20,CN(C)CCCNC1=CC(=O)CC(c2ccccc2)C1 (centres unmarked),-1.56%
21,COc1ccc(N=C2SCCCN2C)cc1.I,15.8%
22,CCN(CC(=O)Nc1ccc(NC(C)=O)cc1)C(=O)COc1ccccc1-c1ccccc1,12%

row,Structure (SMILES),"hERG current change (%, negative = inhibition) at 1uM"
1,COc1nc(OC)nc(N2CCC(C(=O)NCc3ccco3)CC2)n1,-0.721%
2,COc1ccc2c(c1)CCc1c(C(=O)N3CCCCCC3)noc1-2,-1.37%
3,CCN1CCN(c2ccc(S(=O)(=O)N3CCCCC3)cc2NC(=O)/C=C/c2ccc(OC(F)F)cc2)CC1,-1.19%
4,COc1cccc(CN2CCNC(=O)C2CC(=O)N2CCCCO2)c1OC (centres unmarked),7.47%
5,COc1ccc(C2CC(=O)C(C=NCCN3CCN(C(C)=O)CC3)=C(O)C2)cc1 (centres unmarked),0.835%
6,Cc1cc2nc3ccc(N(C)C)cc3nc2cc1N,13.3%
7,Nc1nc(CN2CCN(Cc3ccc4c(c3)OCO4)CC2)nc(Nc2ccccc2)n1,-77.4%
8,CCCCN=C(C)C1=C(O)CSC1=O,15.8%
9,Cc1cccc(NS(=O)(=O)c2cccc(C(=O)NCC3(N4CCCCC4)CCCCC3)c2)c1,-45.1%
10,CN(C)C/C=C(\c1ccc(Br)cc1)c1cccnc1.Cl.O,-35.3%
11,Cn1cccc1/C=N/N1CCN(Cc2ccc(Cl)cc2)CC1,3.9%
12,COc1cccc(CN2CC(C(=O)N3CCCCCCC3)CCC2=O)c1 (centres unmarked),9.63%
13,COc1ccccc1N1CCN(Cc2nc(N)nc(Nc3ccccc3)n2)CC1,-33.8%
14,OCC1(CCOc2ccccc2)CCN(Cc2ccccc2OC(F)F)CC1,-54.4%
15,CC(C)C[C@@H](COc1ccccc1)N1CCN(CC(C)C)CCC1=O,-21.2%
16,O=C1NC2(CCCCC2)C(=O)N1Cc1cc(=O)n2ccsc2n1,6.06%
17,O=C(COc1ccccc1)N1CCN(S(=O)(=O)c2cccs2)CC1,-7.49%
18,CCOc1ccc(Cl)cc1Nc1nc(NCCO)nc(N2CCCC2)n1,5.92%
19,CCCCN(C)C(=O)C1CCN(Cc2ccc(OCc3ccccc3)cc2)CC1.O=C(O)C(=O)O,-55.7%
20,COc1cccc(C(=O)NC2CC3CCC(C2)N3Cc2ccccc2)c1 (centres unmarked),-2.53%
21,CC(NC(=O)c1ccc2c(c1)OCO2)C1CCCO1 (centres unmarked),-0.0414%
22,CC(C)NC(=O)C1CCN(C2CCN(C(=O)Cc3ccc4c(c3)OCO4)CC2)CC1,4.98%
